Sampled rows, rich in hits. Any-hit rate of the full collection: about 6%.
DRD3 agonist: D3 dopamine receptor (human) agonism | P35462 | D3R DiscoveRx beta-arrestin cells, luminescence, 90 min | max activation, % | 410,000 compounds, 0.58% hits | AID 652048; in the data active means max activation above about 30%; further: 0% is about no effect
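Cells at 1500/well, incubated overnight, then treated with pinned compounds (dopamine as control) for 90 min at 37 degrees C. DiscoveRx reagent added for 30 - 60 minutes at room temperature; luminescence read.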
D1 potentiator: human D1 dopamine receptor positive modulation | P21728 | HEK293 TREx D1 cells, calcium flux, dopamine EC20 potentiation | potentiation, % at 10 µM | 360,000 compounds, 0.036% hits; in the data active means potentiation above about 30%; further: 0% is about no effect
Target sequence (P21728 whole entry, looked up): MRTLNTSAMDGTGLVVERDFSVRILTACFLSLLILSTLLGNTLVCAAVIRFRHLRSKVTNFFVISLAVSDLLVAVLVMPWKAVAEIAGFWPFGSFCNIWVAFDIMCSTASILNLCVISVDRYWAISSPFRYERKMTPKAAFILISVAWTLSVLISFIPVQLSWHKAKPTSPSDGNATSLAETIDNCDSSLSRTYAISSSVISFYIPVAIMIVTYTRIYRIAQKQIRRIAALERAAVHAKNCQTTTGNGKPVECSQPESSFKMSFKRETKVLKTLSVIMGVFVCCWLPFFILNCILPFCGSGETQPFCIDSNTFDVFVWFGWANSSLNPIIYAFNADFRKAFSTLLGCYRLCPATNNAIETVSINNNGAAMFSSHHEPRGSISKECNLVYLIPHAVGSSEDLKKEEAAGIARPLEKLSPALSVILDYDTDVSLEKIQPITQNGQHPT
D1 ag: activates the human D1 dopamine receptor; HEK293 T-REx D1 cells, calcium flux, agonist mode; 360,000 compounds, 1% hits; activation, % at 2 µM; P21728; in the data active means activation above about 30%; further: 0% is about no effect
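Inducible HEK293 T-REx D1 cells, force-coupled to calcium signalling, were plated at 4000 cells/well with tetracycline and held overnight at 30 C. After no-wash calcium dye loading, compound-evoked calcium rise over 180 s flagged agonists.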
D3 antag: blocks the human D3 dopamine receptor | P35462 | D3R cells, DiscoveRx beta-arrestin luminescence, antagonist mode; hits give low values | max response, negative = inhibition, % | 360,000 compounds, 2.5% hits; in the data active means max response below about -50%; inconclusive means no clear call, values can overlap the other calls; further: on the % scale 0 is the no-effect control and ±100 the full control effect
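Cells expressing the human receptor were seeded at 1500 cells/well, incubated overnight at 37 degrees C in 5% CO2, then exposed to library compounds with dopamine controls for 90 minutes at 37 degrees C before luminescent detection.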
D1 antag: blocks dopamine activation of the human D1 receptor; P21728; HEK293 TREx D1 cells, calcium flux, dopamine EC80; hits give low values; activity change, negative = inhibition, % at 10 µM; 360,000 compounds, 3.2% hits; AID 504652; in the data active means activity change below about -30%; further: on the % scale 0 is the no-effect control and ±100 the full control effect
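Cells carrying a force-coupled, tetracycline-inducible human D1 receptor report calcium flux. Each well gets a 10 s baseline, compound with 180 s monitoring, then an EC80 dopamine stimulus with a second 180 s kinetic read.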
Numbers without * were called inactive; ? = inconclusive; . = no result given; ! = not active in a repeat.

SMILES	DRD3 agonist	D1 potentiator	D1 ag	D3 antag	D1 antag
CCCCCCOc1ccc(CN2CCN(C)CC2)cc1	-19	-10	31*	-17	-18
Nc1ccc(CCN2CCCC2)cc1	-2	-5	4	14	-13
Oc1cc(Cl)c(Cl)c(Cl)c1	61*	.	.	68	.
O=c1[nH]c(CN2CC=C(c3ccccc3)CC2)nc2cc(C(F)(F)F)ccc12	-1	-6	1	-27	-11
COC(=O)C1=C(c2ccc(F)cc2F)C[C@@H]2CC[C@H]1N2C(=O)N1CCC(O)(c2ccc(Cl)cc2)CC1	-11	-3	5	-30	-46*
Cc1cc(OCc2ccc([N+](=O)[O-])cc2)c2c3c(c(=O)oc2c1)CCCC3	0	5	2	7	-30*
C=CCn1c(O)c(C=Nc2ccc(N(CC)CC)cc2)c(=O)[nH]c1=O	10	-4	31*	17	-5
Cc1ccc(NC(=O)Cn2cc(C(=O)c3ccccc3)c3ccccc32)cc1	0	-8	11	.	-12
CNC(=O)c1cccn(Cc2ccc(C(F)(F)F)cc2)c1=O	1	-3	6	13	1
NC(=O)CSc1nnc([C@@H](N)Cc2c[nH]c3ccccc23)o1	3	-5	6	15	-44*
Clc1ccc(CCC(Cn2ccnc2)Sc2c(Cl)cccc2Cl)cc1 (configuration not stated)	-28	6	46*	-18	-54*
CCCS(=O)(=O)N1CCCC(C(=O)N2CCC3(CC2)OCCO3)C1 (configuration not stated)	-10	-3	1	3	-3
O=c1[nH]c(CN2CC=C(c3ccccc3)CC2)nc2scc(-c3ccccc3)c12	68*	2	2	-7	5
Brc1cc2c(cc1CN1CCN(c3ccccc3)CC1)OCCO2	-28	-2	1	-73*	-3
O=C1CC(N2CCC(n3c(=O)[nH]c4ccccc43)CC2)C(=O)N1Cc1ccccc1 (configuration not stated)	1	-4	8	-16	-12
O=c1[nH]c2ccccc2n1C1CCN(Cc2ccc(-c3[nH]c4cc5ncnc5cc4nc3-c3ccccc3)cc2)CC1	-16	.	.	-96*	.
COc1ccc(CN2CCCC(C(=O)c3ccc(Cl)cc3)C2)c(OC)c1 (configuration not stated)	-11	-1	11	-60*	-35*
BrCCc1ccccc1	-92	-2	1	-99*	.
Cc1ccc(-n2c(/C=C/c3cccs3)nc3ccccc3c2=O)cc1C	4	2	2	.	-6
Clc1ccc(C(Cn2ccnc2)OCc2csc3c(Cl)cccc23)c(Cl)c1 (configuration not stated)	0	-5	27	0	17
CC(c1ccccc1)n1cncc1C(=O)N1CCCC1=O (configuration not stated)	30*	-4	3	28	1
CC(=NCCC(c1ccccc1)c1ccccc1)c1c(O)n(C)c(=O)n(C)c1=O	2	3	1	15	-6
F/C(COc1ccc2c(c1)[nH]c1ccccc12)=C1/CN2CCC1CC2	-14	.	.	.	.
CCc1ccccc1N1C(=O)/C(=C/c2ccc(N3CCN(C)CC3)o2)C(=O)NC1=S	-3	-4	71*	-4	2
CCCCn1nnnc1C(c1cccs1)N1CCC2(CC1)C(=O)NCN2c1ccccc1 (configuration not stated)	-10	.	.	-52*	.
SMILES	DRD3 agonist	D1 potentiator	D1 ag	D3 antag	D1 antag
CC(C)=CCN1CC[C@@]2(C)c3cc(O)ccc3C[C@@H]1[C@@H]2C	-24	.	.	.	.
Ic1ccccc1CN[C@@H]1C2CCN(CC2)[C@@H]1C(c1ccccc1)c1ccccc1	0	24	84*	-15	-31*
COC(=O)C(Cl)C(=O)OC	4	.	.	.	.
O=C1NC(=O)C(=C/C=C/c2coc3ccc(Br)cc3c2=O)C(=O)N1	.	-2	83*	.	1
CC(=O)O[C@H]1CC[C@@]2(C)C(=CC(=O)C3C2CC[C@@]2(C)C3C[C@H](OC(C)=O)[C@@H]2OC(C)=O)C1 (some centres not stated)	2	.	.	12	.
CNC(=O)c1cccn(Cc2cc(C(F)(F)F)cc(C(F)(F)F)c2)c1=O	7	-1	30*	15	1
CCOCCOC(C)=O	13	.	.	.	.
CCC12CN3CC(CC)(CN(C1)C3c1c(C)[nH]c(=O)[nH]c1=O)C2=O (configuration not stated)	4	3	3	.	1
C[C@]12C=CC(=O)C=C1CC[C@@H]1[C@@H]2CC[C@]2(C)OC(=O)CC[C@@H]12	-7	.	.	.	.
CC(NCc1ccc(Cl)cc1Cl)C(O)c1ccccc1 (configuration not stated)	-33	-8	8	-56*	5
C[C@@H](Cc1ccccc1)NCCC(c1ccccc1)c1ccccc1	-14	.	.	.	.
C[C@]12C=CC(=O)C=C1CC[C@@H]1[C@@H]2CC[C@@]2(C)[C@H]1CC[C@]2(C)O	-9	.	.	.	.
COc1ccc(CN2CCCC(C(=O)c3cccc(Cl)c3)C2)cc1 (configuration not stated)	-19	-7	4	-73*	-9
CN1CCC(c2c[nH]c3ccccc23)C1 (configuration not stated)	-2	-5	6	-100*	-32*
O=C(c1ccc2c3c(cccc13)CC2)C1CCCN(CC2CC2)C1 (configuration not stated)	-27	-4	13	-81*	-15
COc1ccc(OC)c(CCNCc2c(C(=O)O)c(C)n(Cc3ccc(F)cc3Cl)c2C)c1	0	-1	2	.	-5
CCOC(=O)c1cncn1[C@H](C)c1ccccc1	.	-1	-1	.	3
C[C@H]1[C@H]2Cc3ccc(O)cc3[C@]1(C)CCN2CCc1ccccc1	-17	.	.	.	.
Clc1ccc2c(c1)C(c1ccccc1Cl)=NCc1nnc(N3CCN(CCSc4ccccc4)CC3)n1-2	1	2	7	-6	-1
CC(=O)OO	-4	.	.	.	.
COc1ccc(C(CNC(=O)c2ccc3c(c2)CCC3)N(C)C)cc1 (configuration not stated)	-12	-5	22	-81*	16
COc1ccc(C(C)=O)cc1CN1CC=C(c2ccccc2)CC1	-19	-16	4	-101*	-1
Cc1c2ccncc2c(C)c2c1[nH]c1ccccc12	-6	-2	33*	-13	-24
COc1ccc(-c2nc3ccc(Br)cn3c2CC(=O)N2CCCC2)cc1OC	-8	.	.	-52*	.

Bioassay records from PubChem.
